One may read the inhibition as the drop in the measured response relative to a control, in per cent.

Unmarked numbers belong to inactive results. For some of these results: Results with a measured potency or affinity are listed apart. Active and inactive are the calls of the source. Unless noted, how the calls were made is not given here.

This passage reports growth inhibition, inhibition and outcome results from PubChem BioAssay.

Experiment [1] in a line: antimalarial activity against Dd2 strain (AID 2302;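 active means growth inhibition above 50% at the single 2 µM test dose, taken to imply half-maximal potency below 2 µM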;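 further: 0% = DMSO untreated growth and 100% = chloroquine plus artemisinin killed control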). Conditions: P. falciparum Dd2 in RBCs, LDH growth readout, 72 h; at 2 µM; hits give high values.
A short description of experiment [2]: human hepatoma cell viability loss – ATP luminescence, cytotoxicity control for P. falciparum antimalarial project, primary screen (AID 2303;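 active means inhibition above 50%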;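 further: 0% = DMSO wells and 100% = digitonin-killed cells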). Conditions: HepG2 viability, 24-48 h, at 10 µM, hits give high values.
Experiment [3] has as its target L-lactate dehydrogenase (Plasmodium falciparum (isolate CDC / Honduras)) (UniProt Q27743). Description: PfLDH activity inhibition – cell lysate, 3D7 strain, counter-screen for P. falciparum growth inhibition project (AID 2304).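 Further: 0% = vehicle and 100% = reference inhibitor.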 The following applies: P. falciparum 3D7 crude extract, LDH APAD/NBT absorbance; at 2 µM; hits give high values.
A short description of experiment [4]: inhibition of 3D7 malaria parasite growth – strain 3D7 (AID 2306).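 Further: 0% = DMSO wells and 100% = chloroquine plus artemisinin control wells.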 Conditions: P. falciparum 3D7 erythrocytic growth, LDH absorbance, 72 h; at 2 µM; hits give high values.
For experiment [5], the target named is Calcium-dependent protein kinase 1 (Plasmodium falciparum (isolate 3D7)) (UniProt P62344). Description: PfCDPK1 kinase inhibitors, biochemical, TCAMS library (AID 1159585; cut-off not given, nearly all actives have IC50 up to about 0.98 µM;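 further: inhibitors leave more ATP so luminescence rises with inhibition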). The following applies: recombinant PfCDPK1, Kinase-Glo ATP depletion luminescence. In general terms: Kinase-Glo measures the ATP left after a reaction by luminescence.
In experiment [6] the target is Plasmodium falciparum protein kinase 6 (PK6, PF3D7_1337100) (UniProt Q8IDW1). Description: PfPK6 kinase inhibitors, biochemical, TCAMS library (AID 1159586). Conditions: recombinant PfPK6, Kinase-Glo ATP depletion luminescence.
Experiment [7] concerns the target Protein kinase 7 (PK7), Plasmodium falciparum 3D7 (PF3D7_0213400) (UniProt Q7YTF7). Description: inhibition of Plasmodium PK7 catalytic activity – biochemical, TCAMS antimalarial set, Kinase-Glo luminescence (AID 1159587). The following applies: recombinant PfPK7, Kinase-Glo ATP depletion luminescence.
In experiment [8] the target is Calcium-dependent protein kinase 4 (Plasmodium falciparum (isolate 3D7)) (UniProt Q8IBS5). Briefly: PfCDPK4 kinase inhibitors, biochemical, TCAMS library (AID 1159588; cut-off not given, nearly all actives have IC50 up to about 0.91 µM). Conditions: recombinant PfCDPK4, Kinase-Glo ATP depletion luminescence.
Calcium-dependent protein kinase 4 (Plasmodium falciparum (isolate 3D7)), sequence (Q8IBS5 whole entry, looked up): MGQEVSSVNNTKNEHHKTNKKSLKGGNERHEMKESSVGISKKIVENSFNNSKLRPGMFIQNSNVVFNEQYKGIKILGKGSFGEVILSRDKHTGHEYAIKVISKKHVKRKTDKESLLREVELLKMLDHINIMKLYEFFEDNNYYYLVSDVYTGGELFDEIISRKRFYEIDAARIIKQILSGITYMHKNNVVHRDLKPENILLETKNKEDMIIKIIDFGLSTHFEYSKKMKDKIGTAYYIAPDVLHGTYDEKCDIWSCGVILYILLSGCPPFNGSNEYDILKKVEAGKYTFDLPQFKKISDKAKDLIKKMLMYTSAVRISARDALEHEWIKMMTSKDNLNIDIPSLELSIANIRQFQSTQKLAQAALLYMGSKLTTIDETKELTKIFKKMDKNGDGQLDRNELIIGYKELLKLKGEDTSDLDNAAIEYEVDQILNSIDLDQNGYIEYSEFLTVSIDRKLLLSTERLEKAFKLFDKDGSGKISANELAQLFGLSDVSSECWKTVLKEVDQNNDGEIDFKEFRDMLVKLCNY

Calcium-dependent protein kinase 1 (Plasmodium falciparum (isolate 3D7)), sequence (P62344 whole entry, looked up): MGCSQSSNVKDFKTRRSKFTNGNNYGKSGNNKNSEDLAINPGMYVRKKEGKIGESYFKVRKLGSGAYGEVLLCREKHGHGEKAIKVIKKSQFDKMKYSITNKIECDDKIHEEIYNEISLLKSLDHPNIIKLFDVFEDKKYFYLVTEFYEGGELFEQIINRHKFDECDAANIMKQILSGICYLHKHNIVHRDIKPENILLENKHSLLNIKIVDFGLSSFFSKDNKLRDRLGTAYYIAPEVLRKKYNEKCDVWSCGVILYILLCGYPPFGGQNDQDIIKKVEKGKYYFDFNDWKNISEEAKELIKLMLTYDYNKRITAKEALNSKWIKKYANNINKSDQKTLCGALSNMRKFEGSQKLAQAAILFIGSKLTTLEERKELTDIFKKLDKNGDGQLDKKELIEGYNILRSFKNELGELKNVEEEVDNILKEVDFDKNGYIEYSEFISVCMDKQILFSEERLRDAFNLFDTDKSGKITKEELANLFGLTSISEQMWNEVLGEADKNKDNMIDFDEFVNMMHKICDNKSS
Plasmodium falciparum protein kinase 6 (PK6, PF3D7_1337100), sequence (Q8IDW1 1-305): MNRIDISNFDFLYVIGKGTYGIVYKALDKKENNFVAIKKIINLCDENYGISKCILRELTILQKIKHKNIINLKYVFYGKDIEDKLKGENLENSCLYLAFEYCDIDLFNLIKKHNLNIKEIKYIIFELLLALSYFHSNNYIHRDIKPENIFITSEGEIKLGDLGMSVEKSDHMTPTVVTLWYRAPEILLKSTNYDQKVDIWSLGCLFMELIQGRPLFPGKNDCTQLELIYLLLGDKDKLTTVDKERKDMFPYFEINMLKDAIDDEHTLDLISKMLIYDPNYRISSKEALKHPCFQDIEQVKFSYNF
Protein kinase 7 (PK7), Plasmodium falciparum 3D7 (PF3D7_0213400), sequence (Q7YTF7 1-343): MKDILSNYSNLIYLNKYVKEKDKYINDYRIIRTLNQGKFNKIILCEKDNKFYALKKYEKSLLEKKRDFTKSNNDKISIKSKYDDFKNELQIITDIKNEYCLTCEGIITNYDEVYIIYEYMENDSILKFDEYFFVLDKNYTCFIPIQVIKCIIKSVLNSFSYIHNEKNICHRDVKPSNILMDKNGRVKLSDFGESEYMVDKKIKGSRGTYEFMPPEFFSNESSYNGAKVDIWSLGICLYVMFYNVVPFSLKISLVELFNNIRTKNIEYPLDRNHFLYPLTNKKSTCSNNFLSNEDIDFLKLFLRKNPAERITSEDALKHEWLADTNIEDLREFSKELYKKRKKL
L-lactate dehydrogenase (Plasmodium falciparum (isolate CDC / Honduras)), sequence (Q27743 whole entry, looked up): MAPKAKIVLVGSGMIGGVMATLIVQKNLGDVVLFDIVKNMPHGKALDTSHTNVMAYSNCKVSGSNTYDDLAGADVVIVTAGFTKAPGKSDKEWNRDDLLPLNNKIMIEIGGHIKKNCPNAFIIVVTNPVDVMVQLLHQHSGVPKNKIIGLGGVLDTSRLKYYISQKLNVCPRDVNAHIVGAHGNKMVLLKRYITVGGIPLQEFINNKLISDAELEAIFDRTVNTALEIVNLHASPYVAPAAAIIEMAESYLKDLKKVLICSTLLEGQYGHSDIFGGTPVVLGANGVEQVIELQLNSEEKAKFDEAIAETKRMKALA

With `CCOc1ccc(-c2nonc2NC(=O)c2ccccc2OC)cc1OCC`, the growth inhibition in experiment [1] is 99% (active); in experiment [4] it was 100% (active). Further, the results for the inhibition in experiment [2] and in experiment [3] were 24% and -3%, respectively. Besides, the outcome in experiment [5], in experiment [6], in experiment [7] and in experiment [8] was inactive.

`CCC(C)CNC(=O)CN1CN(c2ccccc2)C2(CCN(C(=O)c3ccc(Br)cc3)CC2)C1=O` (stereo not given): the growth inhibition in experiment [1] and in experiment [4] was 88% (active) throughout. In addition, the figures for the inhibition in experiment [2] and in experiment [3] were 10% and -2%, respectively. In addition, the result in experiment [5], in experiment [6], in experiment [7] and in experiment [8] was inactive.

Regarding `O=C1OC(c2ccccc2)(c2ccccc2)CN1C1CCN(Cc2ccc(O)c(Cl)c2)C1` (stereo not given), the growth inhibition in experiment [1] is 93% (active); in experiment [4], 100% (active). The inhibition was 10% in experiment [2] and 3% in experiment [3]. In addition, the outcome in experiment [5], in experiment [6], in experiment [7] and in experiment [8] was inactive.

Regarding `OC(CNc1ccnc(Nc2ccccc2)n1)c1ccc(C(F)(F)F)cc1` (stereo not given), the growth inhibition is 39% in experiment [1] and 101% (active) in experiment [4]. Further, the inhibition in experiment [2] is 3%; in experiment [3], -2%. Besides, the outcome in experiment [5], in experiment [6], in experiment [7] and in experiment [8] was inactive.

Take `CCN(CC)CCCN(C(=O)c1cc2c(C)nn(-c3ccccc3)c2s1)c1nc(-c2ccc(OC)cc2)cs1`: the growth inhibition in experiment [1] was 32%; in experiment [4], 89% (active). Moreover, the inhibition in experiment [2] was 12%; in experiment [3], -7%. The outcome in experiment [5], in experiment [6], in experiment [7] and in experiment [8] was inactive.

Take `COc1ccc(F)cc1-c1cccc(CNC2CCN(CC3Cn4c(=O)ccc5ccc(F)c3c54)CC2)c1` (stereo not given): the growth inhibition was 27% in experiment [1] and 100% (active) in experiment [4]. For the same molecule, the inhibition is 46% in experiment [2] and 1% in experiment [3]. Also, the outcome in experiment [5], in experiment [6], in experiment [7] and in experiment [8] was inactive.

Take `CN1CCN(c2ccc(Nc3c(C(N)=O)cnc4cc(-c5ccoc5)ccc34)cc2)CC1`: the growth inhibition in experiment [1] is 99% (active); in experiment [4] it was 101% (active). The results for the inhibition in experiment [2] and in experiment [3] were 14% and -3%, respectively. The outcome in experiment [5], in experiment [6], in experiment [7] and in experiment [8] was inactive.

As to `N#Cc1ccc(NC(=O)c2ccc(C(=O)NCCCCN3CCC(c4ccc5c(c4OCCOC4CCCCO4)CCCC5)CC3)cc2)cc1` (stereo not given), the growth inhibition in experiment [1] was 97% (active); in experiment [4] it was 99% (active). In addition, the inhibition in experiment [2] was 72% (active); in experiment [3] it was -6%. The outcome in experiment [5], in experiment [6], in experiment [7] and in experiment [8] was inactive.

On to `O=C(/C=C/c1ccc(Cl)c(Cl)c1)NCCCCCN1CCN(C(=O)Nc2cccc(F)c2)CC1`, for which the growth inhibition in experiment [1] is 1%; in experiment [4] it was 91% (active). Besides, the inhibition in experiment [2] is 12%; in experiment [3], -1%. Further, the result in experiment [5], in experiment [6], in experiment [7] and in experiment [8] was inactive.

In the case of `CCOc1cc(C(=O)Nc2cccnc2)ccc1-c1nc2cc(Cl)c(Cl)cc2[nH]1`, the growth inhibition was 70% (active) in experiment [1] and 100% (active) in experiment [4]. The inhibition in experiment [2] is 9%; in experiment [3] it was 0%. The outcome in experiment [5], in experiment [6], in experiment [7] and in experiment [8] was inactive.

Consider `Nc1ccc2nc(C=Cc3ccc(Cl)cc3)[nH]c2c1`, for which the growth inhibition in experiment [1] is 83% (active); in experiment [4] it was 91% (active). Further, the values for the inhibition in experiment [2] and in experiment [3] were 19% and 1%, respectively. Besides, the result in experiment [5], in experiment [6], in experiment [7] and in experiment [8] was inactive.

Consider `COc1ccc2nccc([C@@H](O)CN3CCC(NC(=O)/C=C/c4c[nH]c5c(C)cccc45)CC3)c2c1`, for which the growth inhibition in experiment [1] was 88% (active); in experiment [4] it was 101% (active). In addition, the figures for the inhibition in experiment [2] and in experiment [3] were 23% and 4%, respectively. Further, the result in experiment [5], in experiment [6], in experiment [7] and in experiment [8] was inactive.

Take `Nc1nc(N)c2c(ccc3c2ccn3Cc2cccc3ccccc23)n1`: the results for the growth inhibition in experiment [1] and in experiment [4] were 95% (active) and 99% (active), respectively. The inhibition in experiment [2] was 65% (active); in experiment [3], -3%. Besides, the result in experiment [5], in experiment [6], in experiment [7] and in experiment [8] was inactive.

For `COC(=O)c1ccc(CCC(C)NCC(O)c2cccc(Cl)c2)cc1` (stereo not given), the growth inhibition in experiment [1] was 94% (active); in experiment [4], 100% (active). The inhibition in experiment [2] is -4%; in experiment [3] it was 1%. For the same molecule, the result in experiment [5], in experiment [6], in experiment [7] and in experiment [8] was inactive.

On to `CCc1cn2c3c(cc(C(=O)N[C@@H](Cc4cccc(Cl)c4)[C@H](O)CNC4CCCCC4)cc13)N(C)S(=O)(=O)CC2`, for which the growth inhibition in experiment [1] is 98% (active); in experiment [4] it was 97% (active). The inhibition in experiment [2] is 12%; in experiment [3] it was 2%. Further, the result in experiment [5], in experiment [6], in experiment [7] and in experiment [8] was inactive.

In the case of `COc1ccc(-c2nc3ccc(C)nc3nc2-c2ccc(OC)cc2)cc1`, the growth inhibition was -2% in experiment [1] and 91% (active) in experiment [4]. In addition, the inhibition in experiment [2] and in experiment [3] was 4% throughout. Further, the outcome in experiment [5], in experiment [6], in experiment [7] and in experiment [8] was inactive.

`Cc1[nH]cc(Br)c(=O)c1-c1ccc(Oc2ccccc2)cc1`: the growth inhibition in experiment [1] is 96% (active); in experiment [4], 97% (active). In addition, the inhibition in experiment [2] is -5%; in experiment [3], -6%. In addition, the result in experiment [5], in experiment [6], in experiment [7] and in experiment [8] was inactive.

With `CN1CCN(CCCN(Cc2ccc(-c3cccc(CNCc4ccc5c(c4)OCO5)c3)cc2)C(=O)NC2CCCCC2)CC1`, the growth inhibition in experiment [1] was 92% (active); in experiment [4], 95% (active). Further, the inhibition in experiment [2] is 31%; in experiment [3] it was 4%. Besides, the result in experiment [5], in experiment [6], in experiment [7] and in experiment [8] was inactive.

For `Cc1ccnc(NC(c2cccc(OCc3ccccc3)c2)c2ccc3cccnc3c2O)c1` (stereo not given), the results for the growth inhibition in experiment [1] and in experiment [4] were 88% (active) and 95% (active), respectively. Further, the inhibition in experiment [2] is 26%; in experiment [3], -2%. The outcome in experiment [5], in experiment [6], in experiment [7] and in experiment [8] was inactive.

Regarding `O=C(Nc1ccc(Cl)cc1Cl)NC1CCN(CCCCCNC(=O)[C@@H]2C[C@H]2c2ccc(Cl)c(Cl)c2)CC1`, the values for the growth inhibition in experiment [1] and in experiment [4] were 30% and 100% (active), respectively. The values for the inhibition in experiment [2] and in experiment [3] were 67% (active) and 0%, respectively. Besides, the outcome in experiment [5], in experiment [6], in experiment [7] and in experiment [8] was inactive.
